Measurements taken from PubChem BioAssay (EPA / NIEHS).
Inconclusive results are not listed. Calls of active or inactive are those of the source. Rule for the calls, unless noted: active = hit-call score of the fitted dose curve at least 0.9, where 1 is the maximum; inconclusive = response in the unintended direction; inactive = score below 0.9.

Experiments:
[1] = target: human Peroxisome Proliferator-activated Receptor alpha (PPARa), PPARA (gene 5465) (UniProt Q07869); experiment: ATG_PPARa_TRANS: Attagene TRANS-FACTORIAL HepG2 Assay for human Peroxisome Proliferator-activated Receptor alpha (PPARa) (AID 2283001)
Method in brief: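 Transfected HepG2 cells treated with test chemical for 24 h. RNA isolated, reverse-transcribed with oligo(dT), PCR-amplified, FAM-labelled and HpaI-digested. Fragments sized by capillary electrophoresis; gain-of-signal fit relative to DMSO.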

[2] = target: human Peroxisome Proliferator-activated Receptor delta (PPARd), PPARD (gene 5467) (UniProt Q03181); experiment: ATG_PPARd_TRANS: Attagene TRANS-FACTORIAL HepG2 Assay for human Peroxisome Proliferator-activated Receptor delta (PPARd) (AID 2283002)
Method in brief: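 Cell-based TRANS reporter: HepG2, transient MRTU transfection, 24 h exposure. Readout = reporter mRNA (RT-PCR/CE, 6-FAM). Gain-of-signal fit vs DMSO control.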

[3] = target: Peroxisome proliferator-activated receptor gamma (Homo sapiens) (UniProt P37231); experiment: ATG_PPARg_TRANS: Attagene TRANS-FACTORIAL HepG2 Assay for human Peroxisome Proliferator-activated Receptor-gamma (PPARg) (AID 2283007)
Method in brief: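 Transient transfection of HepG2 with GAL4-UAS-driven reporter units; chemical dosing 24 h; total RNA → oligo(dT) RT → PCR with reporter primers → 6-FAM primer extension → HpaI digest 2 h 37 C → capillary electrophoresis. Positive direction vs DMSO.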

[4] = target: Nuclear receptor subfamily 1 group I member 2 (Homo sapiens) (UniProt O75469); experiment: ATG_PXR_TRANS: Attagene TRANS-FACTORIAL HepG2 Assay for human Pregnane X Receptor (PXR) (AID 2283008)
Method in brief: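 Transient HepG2 transfectants carrying multiplexed reporter transcription units; PXR activity read through a Gal4 chimera. 24 h exposure. RT-PCR/CE fluorescence; upward curve fit referenced to DMSO.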

[5] = target: human RAR-related Orphan Receptor beta (RORb), RORB (gene 6096) (UniProt Q92753); experiment: ATG_RORb_TRANS: Attagene TRANS-FACTORIAL HepG2 Assay for human RAR-related Orphan Receptor beta (RORb) (AID 2283010)
Method in brief: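 Multiplexed transcription-factor reporter assay: HepG2 cells transiently carrying NR-Gal4/GAL4-UAS constructs, 24 h treatment, mRNA quantified by RT-PCR plus capillary electrophoresis fluorescence; activity scored as induction over DMSO.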

[6] = target: Retinoic acid receptor RXR-alpha (Homo sapiens) (UniProt P19793); experiment: ATG_RXRa_TRANS: Attagene TRANS-FACTORIAL HepG2 Assay for human Retinoid X Receptor alpha (RXRa) (AID 2283012)
Method in brief: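 Chimeric NR-GAL4 trans-activation in HepG2, 24 h treatment; reporter transcripts quantified by fluorescence on capillary electrophoresis, analysed for upward change from DMSO.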

[7] = target: human Retinoid X Receptor beta (RXRb), RXRB (gene 6257) (UniProt P28702); experiment: ATG_RXRb_TRANS: Attagene TRANS-FACTORIAL HepG2 Assay for human Retinoid X Receptor beta (RXRb) (AID 2283013)
Method in brief: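 After a 24 h incubation with test chemical, transfected HepG2 cells carrying NR-Gal4 fusions and GAL4-UAS reporter transcription units yield RNA whose reporter cDNA is FAM-labelled, HpaI-cut and sized by capillary electrophoresis; increases over DMSO are scored.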

[8] = target: human Thyroid Receptor alpha (THRa1), THRA (gene 7067) (UniProt P10827); experiment: ATG_THRa1_TRANS: Attagene TRANS-FACTORIAL HepG2 Assay for human Thyroid Receptor alpha (THRa1) (AID 2283014)
Method in brief: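 Reporter transcript induction, read by capillary electrophoresis of 6-FAM-labelled RT-PCR products, reflects activity of a transfected THRa1-Gal4 fusion in HepG2 liver cells. Cells were dosed for 24 h; activity was fitted in the positive direction against DMSO.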

[9] = BSK_3C_VCAM1: BioMAP Diversity Plus: 3C Assay for Vascular cell adhesion molecule 1 (VCAM1) Biomarker Activity (AID 2282999; active = hit-call score of the fitted dose curve at least 0.9, where 1 is the maximum; inactive = score below 0.9); conditions: BioMAP 3C HUVEC, VCAM1 ELISA, cytokine-stimulated; actives raise or lower the signal
Method in brief: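 Activity fitted in both directions relative to DMSO, with ELISA measurement of the surface marker on primary HUVEC (3C) at 24 h post-treatment; parallel SRB staining (0.1% SRB, TCA-fixed, 560 nm) flagged overt cytotoxicity.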

[10] = BSK_4H_Eotaxin3: BioMAP Diversity Plus: 4H Assay for Eotaxin 3 Biomarker Activity (AID 2283000; active = hit-call score of the fitted dose curve at least 0.9, where 1 is the maximum; inactive = score below 0.9); conditions: primary human endothelial cells (HUVEC); actives raise or lower the signal
Method in brief: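 Chemicals were added to human umbilical vein endothelium cultures, and Eotaxin-3 was quantified by ELISA at 24 h. Values were derived by bidirectional fitting with DMSO serving as negative control and activity baseline.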

[11] = read-out: Intercellular Adhesion Molecule 1 (ICAM1), ICAM1 (gene 3383); experiment: BSK_3C_ICAM1: BioMAP Diversity Plus: 3C Assay for Intercellular Adhesion Molecule 1 (ICAM1) Biomarker Activity (AID 2283003; active = hit-call score of the fitted dose curve at least 0.9, where 1 is the maximum; inactive = score below 0.9); conditions: primary human endothelial cells (HUVEC); actives raise or lower the signal
Method in brief: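 Using DMSO as baseline, bidirectional curve fitting was applied to ICAM-1 ELISA signals from HUVEC in the 3C system, measured 24 h after compound addition.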

[12] = BSK_3C_Proliferation: Cell Proliferation Assessment in the BioMAP Diversity Plus: 3C Assay (AID 2283006; active = hit-call score of the fitted dose curve at least 0.9, where 1 is the maximum; inactive = score below 0.9;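 for AC50: potency may reflect either rise or fall in cell number versus DMSO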); conditions: primary human endothelial cells (HUVEC)
Method in brief: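 Measured here: sulforhodamine B (0.1%) staining of TCA-fixed sub-confluent umbilical vein endothelial cultures 48 h post-dosing, absorbance 560 nm. DMSO served as negative control and baseline; both signal gain and loss were modelled.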

[13] = target: human Retinoic Acid Receptor gamma (RARg), RARG (gene 5916) (UniProt P13631); experiment: ATG_RARg_TRANS: Attagene TRANS-FACTORIAL HepG2 Assay for human Retinoic Acid Receptor gamma (RARg) (AID 2283009)
Method in brief: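 Gain-of-signal relative to DMSO is reported from fluorescent capillary electrophoresis of RT-PCR reporter products. These came from HepG2 cells expressing transfected RARg-GAL4 chimeras with UAS reporters, harvested 24 h after dosing.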

[14] = read-out: E-selectin (Homo sapiens) (UniProt P16581); experiment: BSK_3C_Eselectin: BioMAP Diversity Plus: 3C Assay for Eselectin Biomarker Activity (AID 2283015; active = hit-call score of the fitted dose curve at least 0.9, where 1 is the maximum; inactive = score below 0.9); conditions: primary human endothelial cells (HUVEC); actives raise or lower the signal
Method in brief: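 ELISA read-out of E-selectin on endothelial monolayers after 24 h chemical treatment. Human umbilical vein primary cells served as the system, with DMSO defining baseline activity for bidirectional fitting.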

[15] = read-out: Interleukin-1 alpha (IL1a), IL1A (gene 3552); experiment: BSK_BE3C_IL1a: BioMAP Diversity Plus: BE3C Assay for Interleukin-1 alpha (IL1a) Biomarker Activity (AID 2283016; active = hit-call score of the fitted dose curve at least 0.9, where 1 is the maximum; inactive = score below 0.9); conditions: primary human bronchial epithelial cells; actives raise or lower the signal
Method in brief: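 Measured in human lung primary bronchial epithelial cells: IL-1a by ELISA at 24 h after dosing, with bidirectional fitting against DMSO.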

[16] = read-out: Monocyte Chemoattractant Protein-1 (MCP1), CCL2 (gene 6347); experiment: BSK_3C_MCP1: BioMAP Diversity Plus: 3C Assay for Monocyte Chemoattractant Protein-1 (MCP1) Biomarker Activity (AID 2283017; active = hit-call score of the fitted dose curve at least 0.9, where 1 is the maximum; inactive = score below 0.9); conditions: primary human endothelial cells (HUVEC); actives raise or lower the signal
Method in brief: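 ELISA read-out of MCP-1 from human umbilical vein endothelial cell cultures harvested 24 h post-dosing. Gain or loss of signal was fitted relative to DMSO.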

[17] = read-out: Monocyte Chemoattractant Protein-1 (MCP1), CCL2 (gene 6347); experiment: BSK_4H_MCP1: BioMAP Diversity Plus: 4H Assay for Monocyte Chemoattractant Protein-1 (MCP1) Biomarker Activity (AID 2283018; active = hit-call score of the fitted dose curve at least 0.9, where 1 is the maximum; inactive = score below 0.9); conditions: primary human endothelial cells (HUVEC); actives raise or lower the signal
Method in brief: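 Primary human umbilical vein endothelium is exposed to chemical for 24 h before MCP-1 is assayed by ELISA. Concentration-response fitted bidirectionally relative to DMSO.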

Measured: AC50

Sequence of human Thyroid Receptor alpha (THRa1), THRA (gene 7067) (P10827 whole entry, looked up, the tested form may be a part): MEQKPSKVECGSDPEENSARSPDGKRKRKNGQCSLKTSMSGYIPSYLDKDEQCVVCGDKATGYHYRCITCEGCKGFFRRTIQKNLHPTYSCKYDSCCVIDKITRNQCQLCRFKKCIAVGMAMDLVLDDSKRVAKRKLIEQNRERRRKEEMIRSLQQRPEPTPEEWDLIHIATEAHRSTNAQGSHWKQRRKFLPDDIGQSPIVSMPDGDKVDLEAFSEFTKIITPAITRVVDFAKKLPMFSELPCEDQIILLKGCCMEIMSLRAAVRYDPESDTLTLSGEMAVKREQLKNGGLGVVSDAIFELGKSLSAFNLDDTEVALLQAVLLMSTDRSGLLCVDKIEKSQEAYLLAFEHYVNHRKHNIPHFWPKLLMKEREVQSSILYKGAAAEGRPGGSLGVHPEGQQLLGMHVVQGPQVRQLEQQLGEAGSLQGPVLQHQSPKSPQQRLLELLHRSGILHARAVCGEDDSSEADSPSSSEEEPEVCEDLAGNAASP
Sequence of E-selectin (Homo sapiens) (P16581 whole entry, looked up): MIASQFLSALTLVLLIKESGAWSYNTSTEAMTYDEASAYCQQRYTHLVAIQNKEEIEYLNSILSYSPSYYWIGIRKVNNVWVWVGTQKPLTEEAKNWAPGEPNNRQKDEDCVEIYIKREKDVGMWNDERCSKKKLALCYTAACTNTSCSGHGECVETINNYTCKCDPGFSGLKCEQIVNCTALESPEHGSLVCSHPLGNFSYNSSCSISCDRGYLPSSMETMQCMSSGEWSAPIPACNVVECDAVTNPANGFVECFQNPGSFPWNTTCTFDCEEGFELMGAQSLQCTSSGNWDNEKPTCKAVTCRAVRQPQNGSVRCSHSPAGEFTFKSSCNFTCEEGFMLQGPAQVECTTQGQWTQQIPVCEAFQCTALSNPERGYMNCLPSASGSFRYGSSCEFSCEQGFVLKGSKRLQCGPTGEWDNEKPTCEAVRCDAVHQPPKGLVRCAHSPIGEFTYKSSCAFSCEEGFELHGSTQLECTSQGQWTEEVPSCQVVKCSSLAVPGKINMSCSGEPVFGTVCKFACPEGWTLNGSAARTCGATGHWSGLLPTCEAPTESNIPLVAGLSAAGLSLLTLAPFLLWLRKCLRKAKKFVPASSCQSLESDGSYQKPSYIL
Sequence of Retinoic acid receptor RXR-alpha (Homo sapiens) (P19793 whole entry, looked up, the tested form may be a part): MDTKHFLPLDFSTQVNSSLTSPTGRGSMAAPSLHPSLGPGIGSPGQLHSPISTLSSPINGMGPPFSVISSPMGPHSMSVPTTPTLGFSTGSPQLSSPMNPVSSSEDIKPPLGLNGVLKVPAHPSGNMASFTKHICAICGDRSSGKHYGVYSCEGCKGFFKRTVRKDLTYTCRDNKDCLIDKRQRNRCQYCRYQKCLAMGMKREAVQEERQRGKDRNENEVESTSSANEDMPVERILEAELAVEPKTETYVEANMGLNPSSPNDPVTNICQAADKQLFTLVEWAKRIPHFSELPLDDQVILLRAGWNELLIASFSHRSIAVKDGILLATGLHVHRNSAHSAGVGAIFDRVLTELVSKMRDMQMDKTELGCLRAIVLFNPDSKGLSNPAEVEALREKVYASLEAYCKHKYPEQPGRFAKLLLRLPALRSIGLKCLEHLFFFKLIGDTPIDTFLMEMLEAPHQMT
Sequence of Nuclear receptor subfamily 1 group I member 2 (Homo sapiens) (O75469 whole entry, looked up, the tested form may be a part): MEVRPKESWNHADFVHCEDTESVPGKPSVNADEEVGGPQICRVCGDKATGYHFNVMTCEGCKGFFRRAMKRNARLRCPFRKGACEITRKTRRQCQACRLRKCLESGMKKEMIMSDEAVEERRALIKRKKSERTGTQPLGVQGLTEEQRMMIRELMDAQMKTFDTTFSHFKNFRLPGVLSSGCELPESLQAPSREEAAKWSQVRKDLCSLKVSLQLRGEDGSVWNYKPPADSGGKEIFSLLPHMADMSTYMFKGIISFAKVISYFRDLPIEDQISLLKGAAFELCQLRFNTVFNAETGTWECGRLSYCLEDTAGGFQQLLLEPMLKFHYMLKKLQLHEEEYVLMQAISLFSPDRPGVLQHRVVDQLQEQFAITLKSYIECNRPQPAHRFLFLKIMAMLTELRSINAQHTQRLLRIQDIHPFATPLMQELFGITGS
Sequence of Peroxisome proliferator-activated receptor gamma (Homo sapiens) (P37231 whole entry, looked up, the tested form may be a part): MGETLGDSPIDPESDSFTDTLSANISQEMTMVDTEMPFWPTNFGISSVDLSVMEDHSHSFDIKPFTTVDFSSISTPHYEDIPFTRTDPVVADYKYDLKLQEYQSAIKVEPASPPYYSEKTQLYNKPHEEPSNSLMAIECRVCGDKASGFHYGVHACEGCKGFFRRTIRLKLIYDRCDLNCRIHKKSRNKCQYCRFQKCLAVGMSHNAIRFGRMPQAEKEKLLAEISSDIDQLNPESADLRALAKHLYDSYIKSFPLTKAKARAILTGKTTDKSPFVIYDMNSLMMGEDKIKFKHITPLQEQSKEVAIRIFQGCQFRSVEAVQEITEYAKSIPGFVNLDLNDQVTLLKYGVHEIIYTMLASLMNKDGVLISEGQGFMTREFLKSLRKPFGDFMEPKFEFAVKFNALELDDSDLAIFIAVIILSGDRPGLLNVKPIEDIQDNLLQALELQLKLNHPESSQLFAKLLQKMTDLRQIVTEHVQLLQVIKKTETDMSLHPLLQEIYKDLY
Sequence of human Peroxisome Proliferator-activated Receptor alpha (PPARa), PPARA (gene 5465) (Q07869 whole entry, looked up, the tested form may be a part): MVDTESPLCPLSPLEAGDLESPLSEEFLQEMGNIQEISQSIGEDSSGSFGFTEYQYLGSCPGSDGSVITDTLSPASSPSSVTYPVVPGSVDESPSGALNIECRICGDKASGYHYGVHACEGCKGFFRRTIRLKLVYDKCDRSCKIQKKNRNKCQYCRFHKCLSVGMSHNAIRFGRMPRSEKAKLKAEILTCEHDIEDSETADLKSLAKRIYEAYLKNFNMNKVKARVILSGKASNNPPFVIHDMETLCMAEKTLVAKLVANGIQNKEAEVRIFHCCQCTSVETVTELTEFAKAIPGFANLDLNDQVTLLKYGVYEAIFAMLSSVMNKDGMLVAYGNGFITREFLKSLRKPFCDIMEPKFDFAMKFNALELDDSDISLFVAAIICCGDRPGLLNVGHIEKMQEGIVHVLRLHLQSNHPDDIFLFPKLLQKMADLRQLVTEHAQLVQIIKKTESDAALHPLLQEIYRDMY
Sequence of human Peroxisome Proliferator-activated Receptor delta (PPARd), PPARD (gene 5467) (Q03181 whole entry, looked up): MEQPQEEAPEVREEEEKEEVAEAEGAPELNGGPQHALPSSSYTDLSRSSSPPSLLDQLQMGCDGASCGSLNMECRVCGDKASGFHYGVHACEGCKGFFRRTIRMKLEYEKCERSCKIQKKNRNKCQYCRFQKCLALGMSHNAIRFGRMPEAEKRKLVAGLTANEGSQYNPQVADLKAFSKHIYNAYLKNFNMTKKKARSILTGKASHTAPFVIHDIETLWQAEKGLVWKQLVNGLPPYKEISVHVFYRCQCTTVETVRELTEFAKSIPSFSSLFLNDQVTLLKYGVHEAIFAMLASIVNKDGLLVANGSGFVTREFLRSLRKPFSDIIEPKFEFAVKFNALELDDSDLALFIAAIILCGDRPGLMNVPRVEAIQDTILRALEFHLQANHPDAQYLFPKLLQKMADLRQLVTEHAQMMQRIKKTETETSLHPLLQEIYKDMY
Sequence of human Retinoid X Receptor beta (RXRb), RXRB (gene 6257) (P28702 whole entry, looked up, the tested form may be a part): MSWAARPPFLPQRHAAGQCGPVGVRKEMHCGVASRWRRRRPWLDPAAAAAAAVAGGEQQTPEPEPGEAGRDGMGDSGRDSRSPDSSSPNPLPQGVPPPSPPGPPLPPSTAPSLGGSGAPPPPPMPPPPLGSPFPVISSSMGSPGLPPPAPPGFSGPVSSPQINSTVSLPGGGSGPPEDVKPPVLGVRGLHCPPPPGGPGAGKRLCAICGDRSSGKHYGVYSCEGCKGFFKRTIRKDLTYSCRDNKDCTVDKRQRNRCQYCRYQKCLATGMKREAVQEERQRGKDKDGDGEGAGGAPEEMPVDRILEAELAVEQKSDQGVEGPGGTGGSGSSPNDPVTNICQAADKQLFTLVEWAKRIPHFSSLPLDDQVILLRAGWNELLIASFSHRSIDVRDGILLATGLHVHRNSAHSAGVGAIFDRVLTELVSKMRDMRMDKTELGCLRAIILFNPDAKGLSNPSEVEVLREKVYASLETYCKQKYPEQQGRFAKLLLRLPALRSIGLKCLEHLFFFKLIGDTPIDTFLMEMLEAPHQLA
Sequence of human Retinoic Acid Receptor gamma (RARg), RARG (gene 5916) (P13631 whole entry, looked up, the tested form may be a part): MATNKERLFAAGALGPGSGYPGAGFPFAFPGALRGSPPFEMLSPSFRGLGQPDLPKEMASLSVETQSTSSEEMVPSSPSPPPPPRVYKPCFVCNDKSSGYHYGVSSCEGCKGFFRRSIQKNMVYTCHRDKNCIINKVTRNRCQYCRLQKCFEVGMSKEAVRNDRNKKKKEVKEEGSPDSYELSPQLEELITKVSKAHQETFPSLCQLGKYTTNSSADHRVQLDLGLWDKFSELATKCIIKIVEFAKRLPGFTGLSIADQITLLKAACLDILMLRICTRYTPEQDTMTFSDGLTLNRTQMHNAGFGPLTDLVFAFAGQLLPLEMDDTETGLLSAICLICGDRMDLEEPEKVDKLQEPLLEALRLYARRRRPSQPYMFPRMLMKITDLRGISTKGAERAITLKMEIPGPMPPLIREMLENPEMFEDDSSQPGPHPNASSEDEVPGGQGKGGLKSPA
Sequence of human RAR-related Orphan Receptor beta (RORb), RORB (gene 6096) (Q92753 whole entry, looked up, the tested form may be a part): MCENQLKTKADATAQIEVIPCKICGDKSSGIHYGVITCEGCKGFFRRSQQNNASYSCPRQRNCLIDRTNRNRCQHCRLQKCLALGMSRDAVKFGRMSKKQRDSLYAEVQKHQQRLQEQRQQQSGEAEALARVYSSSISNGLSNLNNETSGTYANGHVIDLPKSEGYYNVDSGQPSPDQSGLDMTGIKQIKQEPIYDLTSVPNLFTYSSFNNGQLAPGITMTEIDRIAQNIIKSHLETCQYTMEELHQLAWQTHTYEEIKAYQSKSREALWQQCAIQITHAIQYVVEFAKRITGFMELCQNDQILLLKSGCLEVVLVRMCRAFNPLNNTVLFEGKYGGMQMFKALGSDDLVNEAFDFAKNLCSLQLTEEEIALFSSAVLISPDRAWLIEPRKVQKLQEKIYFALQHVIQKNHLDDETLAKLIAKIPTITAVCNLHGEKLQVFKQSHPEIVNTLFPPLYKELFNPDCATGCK

c1cc[c]([Hg][c]2ccccc2)cc1
inactive: [1] | [2] | [4] | [5] | [6] | [7] | [8]
active: [3] 25.2 µM

CC1(C)Cc2cccc(O)c2O1
not listed: [1] | [2] | [3] | [5] | [8]
inactive: all other assays above

c1ccc(N=NNc2ccccc2)cc1
inactive: [1] | [2] | [13] | [6]
active: [3] 65.7 µM | [4] 33.6 µM | [8] 134 µM

CC(C)(C)c1cc(O)ccc1O
active: [9] 28.1 µM | [10] 27.4 µM | [12] 9.85 µM | [4] 3.34 µM | [14] 31.8 µM | [16] 35.2 µM
inactive: [1] | [11] | [8] | [15] | [17]

O=C(Nc1ccc2[nH]ccc2c1)c1cc2cc(F)ccc2n1Cc1cccc(F)c1
active: [9] 11.7 µM | [10] 11.1 µM | [11] 13.7 µM | [12] 3.44 µM | [14] 10.9 µM | [15] 10.3 µM | [16] 8.53 µM | [17] 5.82 µM
inactive: [2] | [3] | [4] | [6]
